Screening data (PubChem)
Most compounds without a hit are left out; they make up all but 3% or so of the library.
C2C12 statin: suppressors of simvastatin-induced myotoxicity in C2C12 myotubes; ATP luminescence, 48 h; scaled: DMSO 0, geranylgeraniol control 100; hit rate 0.78% among 330,000; AID 602340; rescue of ATP level, % at 7.49 µM;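 active means mean ATP rescue above about 67%, or every replicate alone reaching that limit, limit read from the data, passing the limit was not always enough; inconclusive means no clear call, values can overlap the other calls; inactive means mean under the limit and some replicate under it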;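 further: myotubes were challenged with 10 µM simvastatin during compound exposure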
esBAF inh: blocks esBAF chromatin remodeling in mouse ES cells; hit rate 2% among 350,000; Bmi1-luciferase knock-in reporter, 24 h; 100% = twice the neutral-well signal; reporter increase, % at 12.5 µM; in the data active means activation above about 40%; inconclusive means no clear call, values can overlap the other calls;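 further: 0% = median of the plate's neutral control wells and 100% = double that signal; a rise in the Bmi1 reporter signal indicates esBAF inhibition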
Wnt bcat act: activates Wnt/beta-catenin signaling in a reporter cell assay; activator, plate reader; activation, % at 9.35 µM; hit rate 1.2% among 300,000; AID 743398; in the data active means activation above about 30%, passing the limit was not always enough; inconclusive means no clear call, values can overlap the other calls;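 further: 0% = neutral control wells and 100% = positive control wells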
MITF TRPM1 HTS: increases MITF-driven TRPM1 promoter luciferase signal. SK-MEL-5 TRPM1-promoter luciferase, 24 h; % of positive control, neutral wells = 0. activation, % at 12.5 µM. hit rate 0.75% among 300,000;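 active means mean activation of at least 80% with every replicate also reaching 80%; inconclusive means mean reaches 80% but some replicate falls short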;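 further: 0% = neutral control wells and 100% = parthenolide positive control wells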
* = called active by the depositor; ? = inconclusive; nt = no result shown.

SMILES	C2C12 statin	esBAF inh	Wnt bcat act	MITF TRPM1 HTS
Nc1nnc(SCc2ccc(F)cc2Cl)s1	19	4	3	24
O=C(c1cccs1)N1CCn2c1nc1ccccc12	nt	36	15	82*
O=C(NC1CCCCC1)c1ccc(-c2cccc([N+](=O)[O-])c2)o1	nt	nt	32*	116*
COc1ccc(C2c3ccc4ccccc4c3Oc3ncn(CCCO)c(=N)c32)cc1 (centres undefined)	-10	7	3	nt
CC(C)NC(=O)N[C@H]1CC[C@@H](CCNS(=O)(=O)c2ccc(Cl)cc2)O[C@@H]1CO	-2	1	nt	nt
Cc1ccc2nc(-c3ccc(F)cc3)c(Cc3cccc(Cl)c3)n2c1	6	48*	24	nt
Cc1cc(OCc2ccc(C(=O)n3cccn3)o2)ccc1Cl	nt	nt	47*	11
Cc1ccc2[nH]c(=O)c(-c3nc4cc(C)ccn4c3NCc3ccco3)cc2c1	6	69*	nt	2
C[C@H]1CN([C@@H](C)CO)C(=O)c2cccc(NC(=O)c3ccc(-c4nccs4)cc3)c2O[C@H]1CN(C)Cc1ccc2c(c1)OCO2	-12	-11	nt	nt
CCOC(=O)c1c(N)n[nH]c1-c1ccc(OC)cc1	-4	-5	nt	-14
N/C(=N\OC(=O)/C=C/c1ccccc1)c1ccncc1	-17	45*	11	50
CN1C(=O)C2C=CC1C1C(=O)N(c3ccccc3)C(=O)C21 (centres undefined)	0	57*	nt	89*
Cc1ccc(N2CSC3=C(C#N)C(c4cccs4)CC(=O)N3C2)cc1 (centres undefined)	-4	54*	-3	10
CCN1CCN(C(=O)c2cc3cc4cc(OC)ccc4nc3s2)CC1	73*	23	2	17
CC(C)NC(=O)N(C)C[C@H]1Oc2ccc(NC(=O)NC3CCCCC3)cc2CC(=O)N([C@H](C)CO)C[C@H]1C	8	1	nt	nt
CC=Cc1ccc2n(c1=O)C[C@H]1[C@H](CO)[C@@H](C(=O)N(C)C)N(CC3CCOCC3)[C@@H]21 (mixture of isomers)	1	-2	nt	nt
C[n+]1c(-c2ccccc2)sc([S-])c1-c1ccccc1	nt	nt	44*	nt
COc1ccc(C)cc1NC(=O)CCc1c(C)nn(-c2ccc(N3CCCCC3)nn2)c1C	-6	61*	11	38
N=c1oc2ccccc2cc1C(=O)Nc1ccc(F)cc1	3	-16	38*	-12
O=C(NCCc1ccccn1)c1ccc2nc(Cc3ccccc3F)oc2c1	6	72*	16	54
Cc1ccc(-c2nnc(-c3ccccc3)o2)cc1	nt	nt	nt	0
COc1ccc(CNC(=O)C2CC(c3cccc([N+](=O)[O-])c3)=NO2)cc1 (centres undefined)	7	54*	16	49
C[C@@H]1CN([C@H](C)CO)C(=O)CCCn2cc(nn2)CO[C@H]1CN(C)Cc1cccc(O)c1	-3	-3	nt	nt
Cc1ccccc1-c1nnc(SCC(=O)NC2CCCCC2)o1	78*	-4	4	20
O=C(CN1C(=O)NC2(CCCCCC2)C1=O)c1ccc(F)cc1	-5	6	4	21
SMILES	C2C12 statin	esBAF inh	Wnt bcat act	MITF TRPM1 HTS
CCOC(=O)Cc1c(C)nc2c(-c3ccc(Cl)cc3)c(C)nn2c1C	nt	nt	-4	-19
C[C@@H]1CN([C@H](C)CO)S(=O)(=O)c2ccc(Br)cc2O[C@H]1CN(C)Cc1ccccc1	-86	-4	nt	nt
CCCC(=O)Nc1ccc2c(c1)OC[C@@H](C)N(C(=O)c1cnccn1)C[C@H](C)[C@@H](OC)CN(C)C2=O	-12	-8	nt	nt
COc1ccccc1-c1nnc(SCc2ccccn2)n1C	-17	0	nt	-5
COc1ccc(/C=C/C(=O)O/N=C(\N)c2ccccn2)cc1OC	-5	?	1	81*
O=C(Nc1ccccn1)c1c(O)c2cccc3c2n(c1=O)CCC3	-3	64*	nt	7
O=C(Nc1cccc(-c2csc(Nc3cccc(C(F)(F)F)c3)n2)c1)c1ccccc1	-58	-3	0	-9
NS(=O)(=O)OCC(Cc1ccccc1)N1C(=O)c2ccccc2C1=O (centres undefined)	111*	-1	-1	0
CN(C)/C=C1\C(=O)N(c2ccc([N+](=O)[O-])cc2)N=C1c1ccccc1	-2	53*	nt	36
O=C(C[C@@H]1CC[C@@H](NS(=O)(=O)c2ccc(F)cc2)[C@H](CO)O1)N1CCc2ccccc2C1	15	8	nt	nt
COc1cccc(S(=O)(=O)Nc2ccc3c(c2)[C@H]2C[C@@H](CC(=O)NCCc4ccccc4)O[C@H](CO)[C@H]2O3)c1	10	9	nt	nt
CC(=O)N(C)C[C@H]1Oc2ncc(-c3ccc(C(=O)N(C)C)cc3)cc2C(=O)N([C@@H](C)CO)C[C@@H]1C	-21	0	nt	nt
O=C(CSc1nnc(-c2cccc(Cl)c2)o1)Nc1ccc2c(c1)OCCO2	-6	32	-2	88*
Clc1ccccc1CSc1cnnc2ccccc12	-16	45*	-5	48
C[C@H]1CCCCO[C@H](CN(C)C(=O)Nc2cccc3ccccc23)[C@@H](C)CN([C@@H](C)CO)C(=O)c2cc(NS(=O)(=O)c3ccc(Cl)cc3)ccc2O1	24	5	nt	nt
C[C@@H]1CN([C@H](C)CO)C(=O)c2cccc(NC(=O)c3nc4ccccc4s3)c2O[C@@H]1CN(C)C(=O)NC1CCCCC1	40	1	nt	nt
C[C@@H]1CCCCO[C@@H](CN(C)S(C)(=O)=O)[C@H](C)CN([C@@H](C)CO)C(=O)c2cc(NS(C)(=O)=O)ccc2O1	nt	-5	nt	nt
C[C@@H]1CN([C@H](C)CO)C(=O)c2cc(NC(=O)Cc3ccccc3)ccc2O[C@@H]1CN(C)C(=O)Nc1cccc2ccccc12	0	-1	nt	nt
Nc1ccc(/C=C/C(=O)c2cccs2)cc1	11	68*	18	70
CC(C)C#Cc1ccc2c(c1)O[C@H](CN(C)S(C)(=O)=O)[C@H](C)CN([C@@H](C)CO)S2(=O)=O	-17	-1	nt	nt
CCN1C(=NCc2ccco2)N[C@@H](c2cccc(C(F)(F)F)c2)C(C(=O)OC)=C1C	88*	-2	-1	6
COc1ccc(-n2c(O)c(C=Nc3ccccc3)c3ccccc3c2=O)cc1	-82	3	-7	13
CSc1nc(N)nc(SCC(=O)OC(C)C)c1C#N	1	4	17	nt
CCCC(=O)Nc1ccc2c(c1)OC[C@@H](C)N(C(=O)c1ccccc1F)C[C@@H](C)[C@H](OC)CN(C)C2=O	-7	6	nt	nt
C[C@@H]1CCCCO[C@H](CN(C)C(=O)c2ccncc2)[C@H](C)CN([C@@H](C)CO)C(=O)c2cc(NS(C)(=O)=O)ccc2O1	nt	-6	nt	nt
SMILES	C2C12 statin	esBAF inh	Wnt bcat act	MITF TRPM1 HTS
CCCCN(C)C(=O)c1cc2cc3cc(OC)ccc3nc2o1	nt	nt	44*	68
COc1cc(/C=N/OCC(=O)NC23CC4CC(CC(C4)C2)C3)ccc1OCc1ccccc1	6	62*	6	42
Cc1cc(Cl)cc2sc(NC(=O)C3CC3)nc12	-9	18	8	1
Cc1ccc(NC(=O)c2oc3ccccc3c2NC(=O)C2CCCO2)cc1C (centres undefined)	nt	nt	47*	104*
O=[N+]([O-])c1ccccc1N/N=C/c1c[nH]c2ccccc12	20	43*	nt	15
CCc1ccc(C2c3[nH]c4ccccc4c3CCN2C(=O)c2ccc(=O)n(C)n2)cc1 (centres undefined)	18	-11	-18	-35
N#C/C(=C\c1ccco1)c1nc2ccccc2s1	nt	nt	nt	54
O=[N+]([O-])c1cccc(-c2c(-c3ccccc3)ncc3ccc(F)cc23)c1	121*	18	26	42
N#C[C@@H]1[C@@H](c2ccccc2)[C@H](CO)N1S(=O)(=O)c1ccc(-c2ccccc2)cc1	88*	0	nt	nt
C[C@@H]1CN([C@@H](C)CO)C(=O)c2cc(-c3cccc(F)c3)cnc2O[C@@H]1CN(C)Cc1cccnc1	-4	1	nt	nt
CCOC(=O)CSc1ccc(-c2nc3cc(C)c(C)cc3[nH]2)cn1	-9	-1	nt	30
COc1ccc(-c2cc(-c3ccc(OC)cc3)nc(-c3ccc4c(c3)NC(=O)CO4)c2)cc1	31	-1	-2	8
CO[C@@H]1CN(C)C(=O)c2ccc(NC(=O)c3cccc(F)c3)cc2OC[C@H](C)N(CC2CC2)C[C@H]1C	0	5	nt	nt
COC(=O)c1ccc(COc2ccc(C(C)(C)C)cc2)o1	4	?	21	41
